These results are taken from PubChem BioAssay (EPA / NIEHS).

“And” between values parts separate entries of the source, which are not always exact repeats. Equal entries are not always repeated. Some compounds were tested as several samples or in several runs, with calls that do not always agree. The source made the active and inactive calls. How the source made its calls: active means hit-call score of the fitted dose curve at least 0.9, where 1 is the maximum; inactive means score below 0.9.

Test [1] is described as follows: BSK_CASM3C_SRB: Viability Assessment in the BioMAP Diversity Plus: CASM3C Assay (AID 2283050).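 Further: cells exposed to compound for 24 h.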 The settings on record: primary human coronary artery smooth muscle cells.
Read-out in test [2]: Thrombomodulin, THBD (gene 7056)
Kind of test: BSK_CASM3C_Thrombomodulin: BioMAP Diversity Plus: CASM3C Assay for Thrombomodulin Biomarker Activity (AID 2283051).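 Further: thrombomodulin protein level measured by ELISA 24 h after dosing.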 The settings on record: primary human coronary artery smooth muscle cells; actives raise or lower the signal.

Read-out in test [3]: Tissue Factor, F3 (gene 2152)
Kind of test: BSK_CASM3C_TissueFactor: BioMAP Diversity Plus: CASM3C Assay for Tissue Factor Biomarker Activity (AID 2283052).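 Further: cell surface tissue factor protein level read by ELISA.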 The settings on record: primary human coronary artery smooth muscle cells; actives raise or lower the signal.

Read-out in test [4]: Interferon-gamma inducible Protein 10 (IP10), CXCL10 (gene 3627)
The test can be described thus: BSK_hDFCGF_IP10: BioMAP Diversity Plus: hDFCGF Assay for Interferon-gamma inducible Protein 10 (IP10) Biomarker Activity (AID 2283053). To be noted: primary human foreskin fibroblasts; actives raise or lower the signal. The method in brief:
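Primary human foreskin fibroblasts exposed to chemicals for 24 h. IP-10 measured by ELISA; changes fitted bidirectionally against DMSO baseline.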

Read-out in test [5]: Urokinase-type plasminogen activator receptor (uPAR), PLAUR (gene 5329)
The test can be described thus: BSK_CASM3C_uPAR: BioMAP Diversity Plus: CASM3C Assay for Urokinase-type plasminogen activator receptor (uPAR) Biomarker Activity (AID 2283054).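 Further: cell-surface uPAR protein level quantified by ELISA.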 The settings on record: primary human coronary artery smooth muscle cells; actives raise or lower the signal.

Read-out in test [6]: Vascular cell adhesion molecule 1 (VCAM1), VCAM1 (gene 7412)
Kind of test: BSK_CASM3C_VCAM1: BioMAP Diversity Plus: CASM3C Assay for Vascular cell adhesion molecule 1 (VCAM1) Biomarker Activity (AID 2283055).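 Further: VCAM-1 protein level quantified by ELISA on the cells.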 To be noted: primary human coronary artery smooth muscle cells; actives raise or lower the signal.

Read-out in test [7]: Collagen III, COL3A1 (gene 1281)
The test can be described thus: BSK_hDFCGF_CollagenIII: BioMAP Diversity Plus: hDFCGF Assay for Collagen III Biomarker Activity (AID 2283056). The settings on record: primary human foreskin fibroblasts; actives raise or lower the signal. A digest of the protocol:
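ELISA readout of Collagen III in human dermal (foreskin) fibroblasts, taken 24 h post-treatment. Gain or loss relative to DMSO vehicle fitted in both directions.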

Read-out in test [8]: Epidermal growth factor receptor (EGFR), EGFR (gene 1956)
Kind of test: BSK_hDFCGF_EGFR: BioMAP Diversity Plus: hDFCGF Assay for Epidermal growth factor receptor (EGFR) Biomarker Activity (AID 2283057). The settings on record: primary human foreskin fibroblasts; actives raise or lower the signal. The method in brief:
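Primary human foreskin fibroblasts (hDFCGF system), sampled 24 h after dosing; EGFR quantified by ELISA. Bidirectional fit relative to DMSO baseline; SRB total-protein staining in parallel cultures for cytotoxicity.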

Read-out in test [9]: Interleukin-8 (IL8), CXCL8 (gene 3576)
Kind of test: BSK_hDFCGF_IL8: BioMAP Diversity Plus: hDFCGF Assay for Interleukin-8 (IL8) Biomarker Activity (AID 2283058). To be noted: primary human foreskin fibroblasts; actives raise or lower the signal. A digest of the protocol:
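IL-8 levels read by ELISA at 24 hours after dosing human skin fibroblast cultures. Parallel SRB staining assessed overt cytotoxicity, and gain or loss of signal was fitted against DMSO control.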

Test [10] is described as follows: BSK_hDFCGF_Proliferation: Cell Proliferation Assessment in the BioMAP Diversity Plus: hDFCGF Assay (AID 2283059).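 Further: curves fitted for both rise and fall of signal versus DMSO baseline.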 The settings on record: primary human foreskin fibroblasts. The method in brief: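 This proliferation readout used SRB total-protein staining of human foreskin fibroblasts […], normalized to DMSO with bidirectional curve fitting.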
Read-out in test [11]: Macrophage colony-stimulating factor (MCSF), CSF1 (gene 1435)
The test can be described thus: BSK_hDFCGF_MCSF: BioMAP Diversity Plus: hDFCGF Assay for Macrophage colony-stimulating factor (MCSF) Biomarker Activity (AID 2283060). To be noted: primary human foreskin fibroblasts; actives raise or lower the signal. The method in brief: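 M-CSF levels read by ELISA at 24 h post-dosing in human skin fibroblasts. Parallel cultures stained with SRB assessed cytotoxicity at the same time point; response fitted in both directions against the DMSO baseline.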

The nature of test [12]: BSK_hDFCGF_SRB: Viability Assessment in the BioMAP Diversity Plus: hDFCGF Assay (AID 2283061).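 Further: cells exposed to compound for 24 h before the read.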 To be noted: primary human foreskin fibroblasts. A digest of the protocol: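 Viability was read as total protein: after 10% TCA fixation, wells were stained with 0.1% sulforhodamine B and read at 560 nm. Primary human foreskin fibroblasts were dosed for 24 h, with bidirectional fitting versus DMSO.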

Read-out in test [13]: TIMP metallopeptidase inhibitor 1 (TIMP1), TIMP1 (gene 7076)
The test can be described thus: BSK_hDFCGF_TIMP1: BioMAP Diversity Plus: hDFCGF Assay for TIMP metallopeptidase inhibitor 1 (TIMP1) Biomarker Activity (AID 2283062). To be noted: primary human foreskin fibroblasts; actives raise or lower the signal. The method in brief:
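TIMP-1 measured by ELISA 24 h after chemical dosing of primary human skin fibroblasts, with gain or loss fitted relative to DMSO. Parallel SRB staining (560 nm) monitored overt cytotoxicity.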

Read-out in test [14]: Monokine induced gamma interferon (MIG), CXCL9 (gene 4283)
Kind of test: BSK_hDFCGF_MIG: BioMAP Diversity Plus: hDFCGF Assay for Monokine induced gamma interferon (MIG) Biomarker Activity (AID 2283063). To be noted: primary human foreskin fibroblasts; actives raise or lower the signal. A digest of the protocol: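 Human primary foreskin fibroblasts in the hDFCGF system, exposed to test chemical for 24 h; MIG measured by ELISA. Bidirectional curve fitting against DMSO negative control as activity baseline.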

Read-out in test [15]: Matrix Metallopeptidase 1 (MMP1), MMP1 (gene 4312)
The test can be described thus: BSK_hDFCGF_MMP1: BioMAP Diversity Plus: hDFCGF Assay for Matrix Metallopeptidase 1 (MMP1) Biomarker Activity (AID 2283064). To be noted: primary human foreskin fibroblasts; actives raise or lower the signal. A digest of the protocol: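 Primary human foreskin fibroblasts in the hDFCGF system were dosed with test chemical, and MMP1 was measured by ELISA 24 h later. Values come from bidirectional curve fitting against the DMSO baseline.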

Read-out in test [16]: Vascular cell adhesion molecule 1 (VCAM1), VCAM1 (gene 7412)
Kind of test: BSK_hDFCGF_VCAM1: BioMAP Diversity Plus: hDFCGF Assay for Vascular cell adhesion molecule 1 (VCAM1) Biomarker Activity (AID 2283065). To be noted: primary human foreskin fibroblasts; actives raise or lower the signal. A digest of the protocol: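 ELISA readout of VCAM-1 on human dermal fibroblast primary cultures, 24 h after chemical exposure. Gain or loss of signal fitted in both directions against DMSO baseline.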

Read-out in test [17]: Plasminogen activator inhibitor-1 (PAI1), SERPINE1 (gene 5054)
The test can be described thus: BSK_hDFCGF_PAI1: BioMAP Diversity Plus: hDFCGF Assay for Plasminogen activator inhibitor-1 (PAI1) Biomarker Activity (AID 2283066). The settings on record: primary human foreskin fibroblasts; actives raise or lower the signal. A digest of the protocol:
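Human foreskin fibroblast primary cells, 24 h chemical exposure; PAI-1 measured by ELISA. Bidirectional fitting relative to DMSO; parallel cultures stained with SRB for total protein to flag overt cytotoxicity.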

Read-out in test [18]: Interferon-gamma inducible Protein 10 (IP10), CXCL10 (gene 3627)
Kind of test: BSK_KF3CT_IP10: BioMAP Diversity Plus: KF3CT Assay for Interferon-gamma inducible Protein 10 (IP10) Biomarker Activity (AID 2283068). To be noted: primary human keratinocytes with fibroblasts; actives raise or lower the signal. The method in brief: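 Signal is secreted/surface IP-10 by ELISA in a human primary skin co-culture of keratinocytes and foreskin fibroblasts, taken 24 h post-dosing; DMSO served as negative control.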

Test [19] in a line: BSK_KF3CT_SRB: Viability Assessment in the BioMAP Diversity Plus: KF3CT Assay (AID 2283069).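 Further: total protein by sulforhodamine B staining as a cytotoxicity measure; read 24 h after compound addition.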 The settings on record: primary human keratinocytes with fibroblasts. A digest of the protocol: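 Human primary keratinocyte plus foreskin fibroblast co-culture exposed to chemicals for 24 h. Total protein measured by 0.1% sulforhodamine B staining after 10% TCA fixation, read at 560 nm; bidirectional fitting versus DMSO baseline.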

Turning to `CCOC(=O)CCCCCCCCC(=O)OCC`, the result in test [1], in [2], in test [3], in test [4], in [5] and in test [6] was inactive. Moreover, the result in test [7], in test [8], in [9], in test [10], in test [11] and in [12] was inactive. The result in test [13], in [14], in test [15], in test [16], in [17] and in test [18] was inactive. Also, in test [19], the result was inactive.
One may read the AC50 as the concentration giving half of the maximal activity seen. Turning to `O=C(O)C(F)(F)OC(F)(F)C(F)(F)OC(F)(F)C(F)(F)C(F)(F)C(F)(F)F`, the outcome in test [1], in test [2], in [3], in [5], in test [6] and in [8] was inactive. Further, the result in [9], in test [10], in test [12], in [13], in [15] and in [17] was inactive. Besides, in test [19], the result was inactive. Besides, the AC50 is 15.6 µM (active) and 18.7 µM (active) in test [4]; 22.3 µM (active) and 29.2 µM (active) in test [7]; 6.97 µM (active) and 30 µM (active) in test [11]; 10400 nM (active) in [12]; 12 µM (active) and 48.6 µM (active) in test [14]; 32.2 µM (active) and 30 µM (active) in test [18].
Regarding `c1ccc(OCCOc2ccccc2)cc1`, the result in test [1], in test [2], in test [3], in [4], in [5] and in test [6] was inactive. In addition, the result in test [7], in test [8], in test [9], in [10], in test [11] and in [12] was inactive. Also, the result in test [13], in test [14], in test [15], in test [16], in test [17] and in test [18] was inactive. In [19], the result was inactive. In addition, in [12], the half-maximal activity concentration (AC50) was 150 nM (active).
Consider `CCOC(=O)C=Cc1ccccc1`, for which the result in test [1], in test [2], in [4], in test [5], in test [6] and in [7] was inactive. The outcome in test [8], in test [9], in [10], in test [11], in test [12] and in test [13] was inactive. For the same compound, the result in [14], in test [15], in [17], in [18] and in [19] was inactive. Moreover, the AC50 in test [3] is 23.9 nM (active).
As to `O=S1(=O)CC(Cl)(Cl)C(Cl)(Cl)C1`, the AC50 is 820 nM (active) in test [1]; 7520 nM (active) in [2]; 2070 nM (active) in test [3]; 961 nM (active) in test [4]; 1050 nM (active) in test [5]; 930 nM (active) in test [6]. For the same compound, the AC50 in test [7] was 1.35 µM (active); in test [10], 16 nM (active); in test [11], 710 nM (active); in test [12], 845 nM (active); in test [13] it was 839 nM (active); in test [14] it was 794 nM (active). The half-maximal activity concentration (AC50) in [15] was 865 nM (active); in test [17], 865 nM (active); in [18], 2.65 µM (active); in test [19] it was 1360 nM (active). Besides, the outcome in [8] and in test [9] was inactive.
